Non-standard residues stand in square brackets, D forms with d. Residues, ends and D or L forms follow the SMILES beside them. *: point of attachment. Benzoyl(4-OPh) = O=C(c1ccc(Oc2ccccc2)cc1)*; Lys(Et2) = CCN(CC)CCCC[C@H](N)C(=O)O; d(aIle) = CC[C@H](C)[C@@H](N)C(=O)O; Gly(cPent) = N[C@H](C(=O)O)C1CCCC1; NH(propargyl) = C#CCN*
Columns and labels:
Conditions in all cases: Compound concentration 20.0 uM
[1] = target: Tyrosine-protein kinase ABL1 (Homo sapiens) (UniProt P00519)
[2] = target: Bromodomain-containing protein 4 (Homo sapiens) (UniProt O60885)
[3] = target: Cyclin-dependent kinase 2 (Homo sapiens) (UniProt P24941)
[4] = target: Casein kinase I isoform delta (Homo sapiens) (UniProt P48730)
Sequence of Casein kinase I isoform delta (Homo sapiens) (P48730 whole entry, looked up, canonical isoform): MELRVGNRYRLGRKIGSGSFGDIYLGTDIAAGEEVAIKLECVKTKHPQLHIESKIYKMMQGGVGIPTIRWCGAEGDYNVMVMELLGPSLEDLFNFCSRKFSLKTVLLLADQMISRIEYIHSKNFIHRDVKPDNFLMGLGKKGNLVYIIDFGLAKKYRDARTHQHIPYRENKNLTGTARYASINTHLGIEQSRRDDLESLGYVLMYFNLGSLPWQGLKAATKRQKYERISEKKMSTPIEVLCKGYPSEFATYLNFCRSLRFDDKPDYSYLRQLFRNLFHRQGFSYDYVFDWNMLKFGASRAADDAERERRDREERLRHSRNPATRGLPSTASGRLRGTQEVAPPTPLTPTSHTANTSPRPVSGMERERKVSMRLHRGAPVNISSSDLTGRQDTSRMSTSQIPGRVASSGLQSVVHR

[5] = target: Glycogen synthase kinase-3 beta (Homo sapiens) (UniProt P49841)
Sequence of Glycogen synthase kinase-3 beta (Homo sapiens) (P49841 whole entry, looked up): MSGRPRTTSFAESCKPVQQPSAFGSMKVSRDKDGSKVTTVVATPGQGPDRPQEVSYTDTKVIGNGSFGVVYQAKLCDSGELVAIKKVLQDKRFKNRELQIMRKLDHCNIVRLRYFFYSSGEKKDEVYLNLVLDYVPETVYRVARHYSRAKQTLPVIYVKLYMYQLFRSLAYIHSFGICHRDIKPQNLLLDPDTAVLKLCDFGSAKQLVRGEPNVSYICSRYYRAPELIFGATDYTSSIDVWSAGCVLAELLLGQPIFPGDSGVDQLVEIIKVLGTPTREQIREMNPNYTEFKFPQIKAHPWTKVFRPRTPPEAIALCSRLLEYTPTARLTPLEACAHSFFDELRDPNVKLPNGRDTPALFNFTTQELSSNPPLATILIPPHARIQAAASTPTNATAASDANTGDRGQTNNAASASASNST

[6] = target: Mitogen-activated protein kinase 1 (Homo sapiens) (UniProt P28482)
Sequence of Mitogen-activated protein kinase 1 (Homo sapiens) (P28482 whole entry): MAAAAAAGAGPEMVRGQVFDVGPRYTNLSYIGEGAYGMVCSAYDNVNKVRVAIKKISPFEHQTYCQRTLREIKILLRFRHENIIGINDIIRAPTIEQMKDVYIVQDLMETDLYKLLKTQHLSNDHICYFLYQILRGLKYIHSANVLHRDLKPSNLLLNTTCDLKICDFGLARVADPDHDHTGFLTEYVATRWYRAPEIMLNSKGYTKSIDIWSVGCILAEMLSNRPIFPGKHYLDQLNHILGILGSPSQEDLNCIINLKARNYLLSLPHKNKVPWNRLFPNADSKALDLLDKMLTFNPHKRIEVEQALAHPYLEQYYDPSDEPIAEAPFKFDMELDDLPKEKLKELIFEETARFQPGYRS

[7] = target: T1, Aurora kinase A (Homo sapiens) (UniProt O14965)
T1 sequence (whole entry): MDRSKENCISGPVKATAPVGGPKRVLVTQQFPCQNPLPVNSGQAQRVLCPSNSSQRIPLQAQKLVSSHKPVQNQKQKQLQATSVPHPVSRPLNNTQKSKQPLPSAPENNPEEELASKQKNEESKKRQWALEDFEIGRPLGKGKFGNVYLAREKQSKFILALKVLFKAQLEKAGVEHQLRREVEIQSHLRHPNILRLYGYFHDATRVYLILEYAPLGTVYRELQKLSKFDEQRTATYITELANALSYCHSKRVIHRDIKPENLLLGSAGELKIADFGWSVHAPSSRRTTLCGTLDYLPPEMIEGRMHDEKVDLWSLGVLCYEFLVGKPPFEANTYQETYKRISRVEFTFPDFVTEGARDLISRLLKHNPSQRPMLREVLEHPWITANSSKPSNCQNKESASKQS

[8] = target: T2, Transcription intermediary factor 1-alpha (Homo sapiens) (UniProt O15164)
T2 sequence (whole entry): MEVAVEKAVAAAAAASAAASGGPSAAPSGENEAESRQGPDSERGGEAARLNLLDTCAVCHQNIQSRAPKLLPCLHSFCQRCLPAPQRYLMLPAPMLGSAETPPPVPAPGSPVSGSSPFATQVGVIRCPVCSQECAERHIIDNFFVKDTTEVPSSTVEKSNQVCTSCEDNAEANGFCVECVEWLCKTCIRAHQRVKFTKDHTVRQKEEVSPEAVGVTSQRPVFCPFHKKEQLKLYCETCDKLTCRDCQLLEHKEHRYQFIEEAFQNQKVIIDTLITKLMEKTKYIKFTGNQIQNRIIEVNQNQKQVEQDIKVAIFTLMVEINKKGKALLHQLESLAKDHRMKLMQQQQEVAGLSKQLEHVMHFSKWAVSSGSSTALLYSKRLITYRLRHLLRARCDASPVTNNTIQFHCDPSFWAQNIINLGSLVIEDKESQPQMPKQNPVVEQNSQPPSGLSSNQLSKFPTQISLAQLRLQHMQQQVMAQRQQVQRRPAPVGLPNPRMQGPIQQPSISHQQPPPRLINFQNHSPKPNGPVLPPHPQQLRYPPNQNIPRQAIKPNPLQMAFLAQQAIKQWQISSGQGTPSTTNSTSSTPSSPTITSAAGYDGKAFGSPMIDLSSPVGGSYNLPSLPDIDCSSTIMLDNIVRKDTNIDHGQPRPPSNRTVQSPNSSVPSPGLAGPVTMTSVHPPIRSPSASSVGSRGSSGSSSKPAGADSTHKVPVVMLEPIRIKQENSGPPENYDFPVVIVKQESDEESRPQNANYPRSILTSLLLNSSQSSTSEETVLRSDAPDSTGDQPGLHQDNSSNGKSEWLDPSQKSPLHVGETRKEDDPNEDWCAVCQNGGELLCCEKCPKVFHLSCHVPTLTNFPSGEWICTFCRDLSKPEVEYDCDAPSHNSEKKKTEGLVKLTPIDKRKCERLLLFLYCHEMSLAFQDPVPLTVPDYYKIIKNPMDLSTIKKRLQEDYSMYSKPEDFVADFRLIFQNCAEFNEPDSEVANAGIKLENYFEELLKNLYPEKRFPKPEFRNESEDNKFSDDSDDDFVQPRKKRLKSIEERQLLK

Sequence of Tyrosine-protein kinase ABL1 (Homo sapiens) (P00519 whole entry): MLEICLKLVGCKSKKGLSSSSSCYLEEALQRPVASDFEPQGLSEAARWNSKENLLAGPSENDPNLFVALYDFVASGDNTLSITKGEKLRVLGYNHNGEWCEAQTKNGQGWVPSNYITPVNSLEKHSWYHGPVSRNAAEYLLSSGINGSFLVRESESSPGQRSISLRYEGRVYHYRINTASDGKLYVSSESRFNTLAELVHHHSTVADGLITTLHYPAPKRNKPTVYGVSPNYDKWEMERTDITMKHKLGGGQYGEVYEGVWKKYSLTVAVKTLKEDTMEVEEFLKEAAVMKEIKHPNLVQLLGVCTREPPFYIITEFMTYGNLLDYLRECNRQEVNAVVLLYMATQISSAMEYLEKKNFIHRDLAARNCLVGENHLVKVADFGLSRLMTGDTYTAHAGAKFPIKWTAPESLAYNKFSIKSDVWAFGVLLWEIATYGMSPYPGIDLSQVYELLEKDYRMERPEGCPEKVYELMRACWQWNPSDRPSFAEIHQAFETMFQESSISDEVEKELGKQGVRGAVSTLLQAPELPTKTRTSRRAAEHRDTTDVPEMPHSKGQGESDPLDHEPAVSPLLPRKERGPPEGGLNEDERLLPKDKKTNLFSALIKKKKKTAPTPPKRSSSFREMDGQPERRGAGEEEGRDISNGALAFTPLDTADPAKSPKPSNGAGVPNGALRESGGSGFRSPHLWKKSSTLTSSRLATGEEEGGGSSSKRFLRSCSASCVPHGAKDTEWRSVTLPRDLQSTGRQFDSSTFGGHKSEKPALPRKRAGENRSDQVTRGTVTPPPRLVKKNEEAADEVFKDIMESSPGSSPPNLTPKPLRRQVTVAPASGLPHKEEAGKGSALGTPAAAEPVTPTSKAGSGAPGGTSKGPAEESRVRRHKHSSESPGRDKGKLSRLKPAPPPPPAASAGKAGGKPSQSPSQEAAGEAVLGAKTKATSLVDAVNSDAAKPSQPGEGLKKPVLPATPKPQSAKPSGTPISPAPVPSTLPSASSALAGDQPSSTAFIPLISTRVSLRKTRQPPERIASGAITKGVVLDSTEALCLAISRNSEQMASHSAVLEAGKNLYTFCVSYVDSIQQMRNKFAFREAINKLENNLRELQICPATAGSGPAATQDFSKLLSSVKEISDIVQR

Compound | ΔTm [1] | ΔTm [2] | ΔTm [3] | ΔTm [4] | ΔTm [5] | ΔTm [6] | ΔTm [7] | ΔTm [8] | ΔTm ([5]; Protein concentration 2.0 uM)
O=C(NCCCCc1ccccc1)n1c(=O)oc2cc(-c3ccc(F)cc3)ccc21 | 0.52 °C | -2.75 °C | 0.86 °C | -0.19 °C | 0.3 °C | 0.07 °C | -1.29 °C | 0.81 °C | 
Nc1cccc(CNC(=O)c2ccc(Oc3ccc(OCc4cccc(F)c4)cc3)nc2)c1 | 1.07 °C | -0.91 °C | 0.38 °C | -0.56 °C | 1.13 °C | -0.86 °C | -1.57 °C | 0.24 °C | 
N#Cc1ccc([C@H]2CCCC[C@H]2O)cc1C(F)(F)F | 0.55 °C | -1.51 °C | 0.11 °C | 0.3 °C | -0.43 °C | -0.24 °C | -1.09 °C | -1.04 °C | 
CS(=O)(=O)Nc1ccc(-c2coc3cc(OCc4cccc(C(=O)O)c4)ccc3c2=O)cc1 | -0.03 °C | 0.08 °C | 0.07 °C | -0.49 °C | -0.46 °C | 0.64 °C | -0.26 °C | 0.89 °C | 
CNC(=O)c1cc(C(=O)NC2CC2)cn(Cc2ccccc2)c1=O | 0.09 °C | -0.92 °C | 0.1 °C | -0.13 °C | -0.62 °C | 0.15 °C | -2.45 °C | 0.41 °C | 
C=CCO/N=C1\c2ccccc2-c2nc(C#N)c(C#N)nc21 | 0.13 °C | -2.12 °C | 0.55 °C | -1.63 °C | 0.17 °C | -0.02 °C | -2.47 °C | 0.9 °C | 
C[C@]12O[C@H](C[C@]1(O)CO)n1c3ccccc3c3c4c(c5c6ccccc6n2c5c31)CNC4=O |  | -1.2 °C | 9.18 °C | 2.18 °C | 4.78 °C | 0.35 °C | 8.79 °C | -0.11 °C | 
Cc1sc2c(c1C)C(c1ccc(Cl)cc1)=N[C@@H](CC(=O)OC(C)(C)C)c1nnc(C)n1-2 | 0.27 °C |  | 0 °C | 0.21 °C | -0.11 °C | -0.24 °C | -0.4 °C | -1.48 °C | 
CN(C)NC(=O)CCC(=O)O | 0.19 °C | -2.43 °C | -0.11 °C | -0.1 °C | -0.76 °C | 0.1 °C | -2.27 °C | -0.24 °C | 
COc1cn(-c2ccc(-n3cccn3)cc2F)nc(-c2ccnn2-c2ccccc2)c1=O | 0.53 °C | 0.2 °C | 1.24 °C | 0.13 °C | 0.96 °C | 0.22 °C | -1.86 °C | -0.41 °C | 
COC(=O)C[C@@H]1N=C(c2ccc(Cl)cc2)c2c(sc(C)c2C)-n2c(C)nnc21 | -0.09 °C | 12.3 °C | -0.41 °C | 0.16 °C | -0.01 °C | -0.21 °C | -1.3 °C | -0.91 °C | 
COc1cc(C)[nH]c(=O)c1CNC(=O)c1c(C)n([C@H](C)C2CCN(CC(F)(F)F)CC2)c2ccccc12 | 0.27 °C | -2.03 °C | -0.09 °C | 0.08 °C | -0.64 °C | -0.27 °C | 0.25 °C | -1.56 °C | 
O=C1C(P(=O)(O)O)CC(O)N1O (stereo not drawn) | 0.12 °C | 0.66 °C | -0.03 °C | -0.38 °C | -0.77 °C | 0.16 °C | -2.18 °C | -0.46 °C | 
CC(C)n1nc(-c2cc3cc(O)ccc3[nH]2)c2c(N)ncnc21 |  | 2.33 °C | 2.02 °C | 5.15 °C |  | 0.14 °C | 3.86 °C | -0.37 °C | 2 °C
N[C@H]1CC[C@H](N[C@@H]2C[C@H]2c2ccccc2)CC1 | 0.04 °C | -1.89 °C | 0.04 °C | -0.14 °C | -0.74 °C | 0 °C | -1.42 °C | 0.93 °C | 
O=C1C(P(=O)(O)O)CCCN1O (stereo not drawn) | 0.38 °C | -1.37 °C | 0.09 °C | -0.23 °C | -1.56 °C | 0.01 °C | -2.37 °C | -0.05 °C | 
COc1ccc(C(CN(C)C)C2(O)CCCCC2)cc1 (stereo not drawn) | 0.51 °C | -2.55 °C | -0.01 °C | -0.1 °C | -0.27 °C | 0.12 °C | -1.68 °C | -0.25 °C | 
CCCCCn1c(C)c(C(=O)c2cccc3ccccc23)c2ccccc21 | 0.2 °C | -0.88 °C | 0.76 °C | 0.04 °C | -0.36 °C | 0.95 °C | -2.46 °C | 0.22 °C | 
CN(Cc1cccc(-c2ccncc2)c1)C(=O)Oc1ccc(-c2ccc(C(N)=O)cc2)cc1 | 0.52 °C | 0.54 °C | 0.45 °C | -0.05 °C | 0.86 °C | 0.04 °C | -1.82 °C | 0.18 °C | 
O=C(N1CCCC[C@H]1Cc1ccccc1)n1cc(-c2ccc(-c3ccccc3)cc2)nn1 | 0.09 °C | 5.42 °C | 0.51 °C | -0.09 °C | -2.39 °C | -0.72 °C | -1.72 °C | 1.36 °C | 
C#CCNC(=O)[C@H](CO)NC(=O)[C@H](CCCCN(CC)CC)NC(=O)[C@H](NC(=O)[C@@H](NC(=O)c1ccc(Oc2ccccc2)cc1)C1CCCC1)[C@@H](C)CC ({Benzoyl(4-OPh)}-[Gly(cPent)][d(aIle)][Lys(Et2)]S-{NH(propargyl)}) | 0.66 °C | -3.19 °C | -0.21 °C | 0.55 °C | -0.46 °C | 0.25 °C | 0.59 °C | -3.76 °C | 
O=C(N1CCCC[C@@H]1Cc1ccccc1)n1cc(-c2ccc(-c3ccccc3)cc2)nn1 | 0.24 °C | -2.3 °C | 0.21 °C | -1.21 °C | -0.59 °C | -0.45 °C | -2.78 °C | 2.73 °C | 

Reference: ChEMBL document CHEMBL5724796, “Tm Shift (DSF) assay results for EUbOPEN Chemogenomics Library” (2024)
